According to PubChem BioAssay (NCATS):
Inconclusive results are not listed. A number with no mark means an inactive call. Calls of active or inactive are those of the source. Calls come from the whole dose curve; as a rule, active = well fitted inhibition curve with a large enough effect; inconclusive = small, poorly fitted or top-dose-only effect; inactive = flat fitted curve, though single readings scatter.

System: CP268
Test: qHTS profiling for inhibitors of Plasmodium falciparum proliferation (AID 504749); note: nearly all actives have a fitted effect of over 60% in size;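 for activity, negative = inhibition: 0% = DMSO vehicle and full inhibition = artemisinin control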
Conditions: P. falciparum in erythrocytes, SYBR Green DNA, 72 h; series mostly up to 28.7 µM; activity, negative = inhibition: at the top concentration
In short: (§1)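 SYBR Green fluorescence (ex 485 nm, em 535 nm) reports parasite DNA after 72 h compound exposure of infected red cells at 0.3% parasitemia, 2.5% hematocrit; signal normalized to 0.29 uM artemisinin and vehicle wells.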
Potency is the fitted concentration of half-maximal effect.

Structure (SMILES)	activity, negative = inhibition	Potency
CC/C=C\C/C=C\C/C=C\C/C=C\C/C=C\C/C=C\CCC(=O)O	-1.32%	–
O=C(O)/C=C/c1ccccc1	0.0414%	–
CC(=O)Oc1cccc(C(=O)O)c1OC(C)=O	1.4%	–
CC(CNC(=O)c1cccnc1)NC(=O)c1cccnc1 (stereo not drawn)	-6.41%	–
CN=C1C=CC(=C(c2ccc(N(C)C)cc2)c2ccc(N(C)C)cc2)C=C1	–	1690 nM (active)
CC/C(=C(/CC)c1ccc(OP(=O)(O)O)cc1)c1ccc(OP(=O)(O)O)cc1	-6.16%	–
ClC(Cl)Cl	1.49%	–
CCCCCCCCCCCCCCCCCC[N+](C)(C)CCC[Si](OC)(OC)OC	-3.71%	–
Oc1cc(O)cc(O)c1	-3.51%	–
CC(=O)Nc1c(I)c(C(=O)O)c(I)c(N(C)C(C)=O)c1I	-2.53%	–
CC(C)CCC[C@@H](C)[C@H]1CC[C@H]2[C@@H]3CC=C4C[C@@H](O)CC[C@]4(C)[C@H]3CC[C@]12C	0.756%	–
CCCCCCCCCCCCOCCCN	-0.0385%	–
CC(C)(C)c1ccc2c(S(=O)(=O)O)c(C(C)(C)C)ccc2c1	8.03%	–
CCSc1ccc2c(c1)N(CCCN1CCN(C)CC1)c1ccccc1S2	-1.25% [at 12.8 µM]	–
c1ccc(-n2cnnn2)cc1	-2.12%	–
CN1CCC(OC(=O)C(Oc2ccc(Cl)cc2)Oc2ccc(Cl)cc2)CC1	-2.95%	–
CC(C)Cc1ccc([C@@H](C)C(=O)NS(C)(=O)=O)cc1	0.0127%	–
CCCc1ccc(C(=O)O)cc1	0.683%	–
CNC(=O)c1c(I)c(C(=O)NCC(=O)Nc2c(I)c(C(=O)O)c(I)c(C(=O)NCCO)c2I)c(I)c(N(C)C(C)=O)c1I	-6.68%	–
CC1CC(O)CC(C)(C)C1 (stereo not drawn)	-3.97%	–

Structure (SMILES)	activity, negative = inhibition	Potency
C=Cc1ccc(S(=O)(=O)O)cc1	0.596%	–
OCC1(CO)COC(C(Cl)(Cl)Cl)OC1	7.56%	–
CC(C)(C)CC(C)(C)c1cc(Cc2cc(C(C)(C)CC(C)(C)C)cc(-n3nc4ccccc4n3)c2O)c(O)c(-n2nc3ccccc3n2)c1	0.663%	–
O=C(O)c1ccc(OCCn2ccnc2)cc1	-0.0466%	–
CC(C)c1ncc([N+](=O)[O-])n1C	2.07%	–
CN1c2c(nc(N)[nH]c2=O)NCC1CNc1ccc(C(=O)NC(CCC(=O)O)C(=O)O)cc1 (stereo not drawn)	-0.186%	–
N=C(N)n1cccn1	-7.09%	–
N[C@H](CC(=O)O)C(=O)O	-1.83%	–
NCC(O)CC(=O)O (stereo not drawn)	-7.71%	–
CCN(CC)C(=O)c1cccnc1	-4.26%	–
CCOC(C)OCC	-0.598%	–
FCOC(C(F)(F)F)C(F)(F)F	-0.904%	–
CN[C@@H]1[C@H](O[C@H]2[C@H](O[C@H]3[C@H](O)[C@@H](O)[C@H](N=C(N)N)[C@@H](O)[C@@H]3N=C(N)N)O[C@@H](C)[C@]2(O)C=O)O[C@@H](CO)[C@H](O)[C@H]1O	-3.72%	–
CC(C)[C@@H](N)C(=O)O	-2.59%	–
O=C(O)COc1ccc(CCNS(=O)(=O)c2ccccc2)s1	-4.18%	–
CC(=O)Nc1ccc(OC(=O)c2ccccc2O)cc1	9%	–
CC(C)O	0.942%	–
C=CC[C@@H]1/C=C(\C)C[C@H](C)C[C@H](OC)[C@H]2O[C@@](O)(C(=O)C(=O)N3CCCC[C@H]3C(=O)O[C@H](/C(C)=C/[C@@H]3CC[C@@H](O)[C@H](OC)C3)[C@H](C)[C@@H](O)CC1=O)[C@H](C)C[C@@H]2OC	–	849 nM (active)
Cc1cc(=O)c(C(=O)N[C@@H](C(=O)N[C@@H]2C(=O)N3C(C(=O)O)=C(CSc4nnnn4C)CS[C@H]23)c2ccc(O)cc2)c[nH]1	1.81%	–

System: CP269
Test: as above
Conditions: P. falciparum in erythrocytes, SYBR Green DNA, 72 h; series mostly up to 28.7 µM; activity, negative = inhibition: at the top concentration
In short: as §1

Structure (SMILES)	activity, negative = inhibition	Potency
CC/C=C\C/C=C\C/C=C\C/C=C\C/C=C\C/C=C\CCC(=O)O	-7.8%	–
O=C(O)/C=C/c1ccccc1	-0.614%	–
CC(=O)Oc1cccc(C(=O)O)c1OC(C)=O	-0.827%	–
CC(CNC(=O)c1cccnc1)NC(=O)c1cccnc1 (stereo not drawn)	3.55%	–
CN=C1C=CC(=C(c2ccc(N(C)C)cc2)c2ccc(N(C)C)cc2)C=C1	–	849 nM (active)
CC/C(=C(/CC)c1ccc(OP(=O)(O)O)cc1)c1ccc(OP(=O)(O)O)cc1	-6.18%	–
ClC(Cl)Cl	0.832%	–
CCCCCCCCCCCCCCCCCC[N+](C)(C)CCC[Si](OC)(OC)OC	-0.143%	–
Oc1cc(O)cc(O)c1	-4.38%	–
CC(=O)Nc1c(I)c(C(=O)O)c(I)c(N(C)C(C)=O)c1I	-1.16%	–
CC(C)CCC[C@@H](C)[C@H]1CC[C@H]2[C@@H]3CC=C4C[C@@H](O)CC[C@]4(C)[C@H]3CC[C@]12C	-3.76%	–
CCCCCCCCCCCCOCCCN	0.153%	–
CC(C)(C)c1ccc2c(S(=O)(=O)O)c(C(C)(C)C)ccc2c1	-2.74%	–
CCSc1ccc2c(c1)N(CCCN1CCN(C)CC1)c1ccccc1S2	-13.2% [at 12.8 µM]	–
c1ccc(-n2cnnn2)cc1	1.52%	–
CN1CCC(OC(=O)C(Oc2ccc(Cl)cc2)Oc2ccc(Cl)cc2)CC1	-4.36%	–
CC(C)Cc1ccc([C@@H](C)C(=O)NS(C)(=O)=O)cc1	-0.746%	–
CCCc1ccc(C(=O)O)cc1	-3.59%	–
CNC(=O)c1c(I)c(C(=O)NCC(=O)Nc2c(I)c(C(=O)O)c(I)c(C(=O)NCCO)c2I)c(I)c(N(C)C(C)=O)c1I	-4.64%	–
CC1CC(O)CC(C)(C)C1 (stereo not drawn)	4.97%	–

Structure (SMILES)	activity, negative = inhibition	Potency
C=Cc1ccc(S(=O)(=O)O)cc1	-0.387%	–
OCC1(CO)COC(C(Cl)(Cl)Cl)OC1	7.74%	–
CC(C)(C)CC(C)(C)c1cc(Cc2cc(C(C)(C)CC(C)(C)C)cc(-n3nc4ccccc4n3)c2O)c(O)c(-n2nc3ccccc3n2)c1	-1.5%	–
O=C(O)c1ccc(OCCn2ccnc2)cc1	1.01%	–
CC(C)c1ncc([N+](=O)[O-])n1C	-7.4%	–
CN1c2c(nc(N)[nH]c2=O)NCC1CNc1ccc(C(=O)NC(CCC(=O)O)C(=O)O)cc1 (stereo not drawn)	1.1%	–
N=C(N)n1cccn1	-5.38%	–
N[C@H](CC(=O)O)C(=O)O	-0.259%	–
NCC(O)CC(=O)O (stereo not drawn)	-8.68%	–
CCN(CC)C(=O)c1cccnc1	0.426%	–
CCOC(C)OCC	-0.468%	–
FCOC(C(F)(F)F)C(F)(F)F	-1.66%	–
CN[C@@H]1[C@H](O[C@H]2[C@H](O[C@H]3[C@H](O)[C@@H](O)[C@H](N=C(N)N)[C@@H](O)[C@@H]3N=C(N)N)O[C@@H](C)[C@]2(O)C=O)O[C@@H](CO)[C@H](O)[C@H]1O	-14.8%	–
CC(C)[C@@H](N)C(=O)O	-1.53%	–
O=C(O)COc1ccc(CCNS(=O)(=O)c2ccccc2)s1	-3.49%	–
CC(=O)Nc1ccc(OC(=O)c2ccccc2O)cc1	-3.38%	–
CC(C)O	-6.35%	–
C=CC[C@@H]1/C=C(\C)C[C@H](C)C[C@H](OC)[C@H]2O[C@@](O)(C(=O)C(=O)N3CCCC[C@H]3C(=O)O[C@H](/C(C)=C/[C@@H]3CC[C@@H](O)[C@H](OC)C3)[C@H](C)[C@@H](O)CC1=O)[C@H](C)C[C@@H]2OC	–	3790 nM (active)
Cc1cc(=O)c(C(=O)N[C@@H](C(=O)N[C@@H]2C(=O)N3C(C(=O)O)=C(CSc4nnnn4C)CS[C@H]23)c2ccc(O)cc2)c[nH]1	-4.88%	–
